High-throughput results: PubChem BioAssay, National Center for Advancing Translational Sciences (NCATS)
The entries come from a sample that favours hits as a whole.
Tb PYK inh: T. brucei pyruvate kinase inhibition; Q57TT1; TbPYK enzyme, Kinase-Glo Plus ATP luminescence, 45 min; Potency, µM (titrated, usually from 76.8 µM), without a hit: at the top dose activity, negative = inhibition, usual class: inhibitors; hit rate 0.12% among 410,000; AID 624173; also: potency is read from the fitted curve at half-maximal effect; % is scaled to controls: 0 for no effect and ±100 for the full control effect; nearly all actives have a fitted effect of over 50% in size
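TbPYK + substrate in 50 mM TEA pH 7.2, 100 mM KCl, 10 mM MgCl2, 0.05% BSA, 0.01% Tween-20; cpd pinned; ADP 130 uM final; 45 min RT; Kinase-Glo Plus 10 min; luminescence endpoint.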
Giardia FBPA inh: inhibitors of Giardia lamblia fructose-1,6-bisphosphate aldolase; A8B2U2; purified Giardia FBPA; Potency, µM (highest dose often 59.6 µM), inactives show top-dose activity, negative = inhibition, most hits filed as inhibitors; hit rate 0.71% among 290,000; AID 2451; also: potency is read from the fitted curve at half-maximal effect; % is scaled to controls: 0 for no effect and ±100 for the full control effect; nearly all actives have a fitted effect of over 55% in size
Target sequence (A8B2U2 whole entry, looked up): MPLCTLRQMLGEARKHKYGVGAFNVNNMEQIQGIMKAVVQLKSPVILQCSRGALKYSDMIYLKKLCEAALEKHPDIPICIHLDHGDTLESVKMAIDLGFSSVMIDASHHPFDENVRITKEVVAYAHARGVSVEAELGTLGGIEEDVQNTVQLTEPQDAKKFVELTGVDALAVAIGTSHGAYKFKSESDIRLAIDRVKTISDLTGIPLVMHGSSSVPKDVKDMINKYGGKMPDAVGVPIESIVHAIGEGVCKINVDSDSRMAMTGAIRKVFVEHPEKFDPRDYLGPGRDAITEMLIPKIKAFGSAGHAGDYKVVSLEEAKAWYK
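40 nM FBPA preincubated 10 min at RT with compound (up to 57.5 uM final), then substrate plus GAPDH/TPI/NAD/arsenate coupling and diaphorase/resazurin added. Fluorescence read after 20 min at RT, 525/598 nm.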
LmPK inhibitor: LmPK (Leishmania mexicana) enzyme inhibition. Q27686. purified LmPK, Kinase-Glo ATP luminescence, 1 h. Potency, µM (titrated, usually from 57.5 µM), without a hit: top-dose activity change, negative = inhibition, usual class: inhibitors. hit rate 0.37% among 290,000. AID 1721; also: potency is read from the fitted curve at half-maximal effect; % is scaled to controls: 0 for no effect and ±100 for the full control effect
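0.1 nM LmPK, 0.5 mM PEP, 0.1 mM ADP; 50 mM imidazole pH 7.2, 7 mM MgCl2, 50 mM KCl; 1 h RT. Kinase-Glo luminescence readout, normalized to no-enzyme (full inhibition) and uninhibited wells.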
Shiga inhibitor: blocks Shiga toxin action in Vero cells | Vero cells, Shiga toxin protein synthesis inhibition reporter | inhibition, % at 38.7 µM | hit rate 9.2% among 290,000 | AID 2315; in the data active = inhibition mostly above about 28%, no sharp cut-off; inactive = mostly below about 43%; also: 0% is about no effect
Sm TGR block: S. mansoni TGR enzyme inhibition; Q962Y6; purified TGR, DTNB reduction, TNB absorbance 405 nm; Potency, µM (titrated, usually from 114 µM), inactives show at the highest dose activity change, negative = inhibition, most hits filed as inhibitors; hit rate 3% among 360,000; AID 485364; also: potency is read from the fitted curve at half-maximal effect; % is scaled to controls: 0 for no effect and ±100 for the full control effect; nearly all actives have a fitted effect of over 60% in size
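First, TGR (20 nM dispensed) and NADPH were mixed with compound. Second, a 15 min room-temperature incubation followed. Third, further NADPH and then DTNB were added to start the reaction. Finally, TNB absorbance was monitored kinetically.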
Cycloheximide cs: counter-screen hit for Shiga toxin inhibitors, cycloheximide; max response, %; cell reporter, cycloheximide protein synthesis inhibition counterscreen; hit rate 12% among 300,000; in the data active = max response mostly above about 13%, no sharp cut-off; inactive = mostly below about 14%; also: read at 38.3 µM for the half of the compounds with a filed dose; 0% is about no effect
* hit, by the source's call; ? = inconclusive; / = not tested or not shown; + = active, no number; ! = not confirmed by another sample; [ ] = another dose, or the depositor's remark. Unless noted, calls follow the shape of the dose curve; as a rule, active = well fitted curve in the direction sought with a large enough effect; inconclusive = small, poorly fitted or top-dose-only effect, or another doubt; inactive = no such curve, though single readings can be large; an effect the other way counts as inactive or inconclusive.

SMILES	Tb PYK inh	Giardia FBPA inh	LmPK inhibitor	Shiga inhibitor	Sm TGR block	Cycloheximide cs
C[C@H](CO)N1C[C@H](C)[C@@H](CN(C)S(=O)(=O)c2ccccc2)Oc2ccc(NC(=O)C3CC3)cc2C1=O	0.0%	/	/	/	/	/
CCCCOc1ccc(CN2CCN(CC)CC2)cc1	13.7%	-12.9%	-12.0%	-2.2	2.0%	11.6
Cc1cccc(C(=O)Nc2ccc(C(=O)c3ccccc3)cc2)c1	-3.7%	/	/	/	/	/
CCCOc1ccc(/C=N/NC(=O)C(=O)Nc2ccccn2)cc1	2.7%	2.4%	-2.1%	8.2	-9.4%	2.7
CC(C)N1CC(COc2ccc(Br)cc2)OC1=O (centres undefined)	0.1%	-6.3%	0.0%	2.9	2.1%	10.7
Cc1ccc(Nc2nc(C)nc3c2oc2ccccc23)cc1	6.8%	-0.4%	1.1%	22.3	6.3%	11.2*
Cc1cccc(N(C)C(=O)CN(C)S(=O)(=O)c2ccc3[nH]c4c(c3c2)CCCC4)c1	-10.1%	/	/	/	-0.9%	/
COc1cccc(NC(=O)C(=O)NCCc2csc(-c3ccc(C(F)(F)F)cc3)n2)c1	0.0%	/	/	/	17.2%	/
Cc1ccc(-c2cc(C(=O)NCCCN3CCOCC3)no2)cc1	0.9%	10.4%	-0.2%	-7.9	-7.6%	-2.0
O=[N+]([O-])c1ccc(O)c(C=NN2CCCCC2)c1	-0.4%	/	/	/	/	/
CC1CCN(C(=O)c2cc(-c3ccc(Cl)c(Cl)c3)on2)CC1	-3.0%	-1.7%	1.9%	19.9	0.9%	1.2
CN(C(=O)c1cccnc1)c1nnc(-c2ccccn2)s1	0.0%	0.0%	-7.8%	138.1	0.3%	50.9*
O=C(CCl)N1CCN(C(=O)C2COc3ccccc3O2)CC1 (centres undefined)	-7.0%	/	/	/	/	/
Cc1ccc(/C=C/C(=O)O)cc1S(=O)(=O)NCCO	-6.2%	-0.8%	0.7%	-9.4	44.7µM*	9.5
CCOc1ccc(CCNC(=O)c2nnc(CS(=O)(=O)c3ccccc3)o2)cc1OCC	3.0%	-0.7%	-4.5%	-5.3	-2.0%	-4.4
COc1ccccc1C(=O)Nc1ccnn1C1CCN(C(=O)c2ccoc2C)CC1	-1.5%	0.9%	-2.7%	12.9	-19.0%	14.9*
Fc1cccc(CN2CCc3nc(Nc4ccc5c(c4)OCCO5)ncc3C2)c1F	-4.1%	/	/	/	3.2%	/
O=C(Cn1cc(SCc2ccc(F)cc2)c2ccccc21)N1CCCCC1	6.7%	/	/	/	-8.2%	/
CCOC(=O)C1(Cc2ccc(Cl)cc2)CCN(C(=O)CCc2cnccn2)CC1	-2.4%	-0.3%	2.5%	14.2	8.6%	-2.3
O=C1COc2ccc(C(=O)COC(=O)c3ccc(Cl)cc3[N+](=O)[O-])cc2N1	4.8%	/	/	/	-14.7%	/
Cc1ccsc1/C=C1\C(=O)NC(=S)N(C)C1=O	?	-2.5%	1.3%	4.2	25.1µM*	0.4
Cc1ccc(C(=O)NC(=S)Nc2ccccc2C(F)(F)F)cc1C	1.8%	-7.2%	2.0%	36.9*	-1.3%	15.9*
COc1ccc(N2CCN(C(=O)CSc3ccccc3N)CC2)cc1	-27.5%	-6.7%	0.2%	-2.6	3.5%	12.4*
Cc1[nH]c2ccccc2c1C(=O)CN1CCN(C2CCCCC2)CC1	/	-1.0%	2.7%	-10.8	39.8µM*	-3.4
COc1ccc(N)c2c1C(=O)c1ccccc1C2=O	-11.1%	-9.2%	?	60.2*	-11.4%	51.2*
SMILES	Tb PYK inh	Giardia FBPA inh	LmPK inhibitor	Shiga inhibitor	Sm TGR block	Cycloheximide cs
Cc1ccc(Nc2nnc(SCC(=O)Nc3ccc(S(=O)(=O)N4CCOCC4)cc3)s2)cc1	-4.6%	-6.2%	-0.3%	110.9*	-14.5%	49.0*
Cc1oc(CC(C)C)cc1C(=O)Nc1ccc(C(=O)O)cc1	-10.4%	5.0%	-0.3%	43.4	-12.8%	56.9*
CC(=O)c1nnn(-c2c(F)cccc2F)c1C	-8.7%	0.3%	1.7%	18.5	0.8%	12.2*
O=C(Nc1cccc(NC(=O)c2ccccc2Cl)c1)c1cccs1	0.0%	3.4%	2.0%	10.7	-1.6%	1.4
COc1ccccc1N(CC(=O)N(C)Cc1ccccc1)S(=O)(=O)c1cccs1	-7.4%	/	/	/	-2.5%	/
COc1ccc(NC(=O)C(Cc2ccccc2)NS(=O)(=O)c2ccc3c(c2)oc(=O)n3C)c(OC)c1 (centres undefined)	-16.2%	/	/	/	21.8%	/
CC(=O)Nc1ccc2c(c1)C(=O)N(c1cccc(C)c1)C2=O	-8.2%	0.6%	7.7%	14.2	3.9%	6.5
NC(=O)c1ccsc1NC(=O)c1ccc(N2CCCC2=O)cc1	-20.3%	-10.7%	-18.8%	21.9	-11.2%	21.9
CN1CCc2c(sc3nc(NN)n(Cc4ccccc4)c(=O)c23)C1	-4.5%	-1.3%	-17.7%	-2.6	-31.0%	8.2
Fc1ccccc1CSc1ncnc2c1oc1ccccc12	9.1%	0.9%	1.1%	-10.6	-15.2%	-9.0
Clc1ccc2nc(CSc3nc4ccccc4o3)cn2c1	1.8%	-2.8%	-0.6%	129.3*	8.2%	37.4*
C/C(=N/NC(=O)c1ccc(Br)o1)c1cccc(NC(=O)c2ccc(C)o2)c1	?	-6.9%	-4.4%	136.2*	2.2%	27.6*
O=C(N/N=C/c1cccc2ccccc12)c1cc(C2CC2)[nH]n1	4.4%	-5.0%	10.2%	74.8*	-2.3%	22.0*
Cc1ccc2c(c1)C1CN(C)CCC1N2C(=O)COc1ccc(N(C)C(=O)C(C)(C)C)cc1 (centres undefined)	2.4%	-5.4%	1.8%	-9.3	-13.6%	-1.0
CCN1CCN(C(c2ccc(F)cc2)c2sc3nc(-c4ccco4)nn3c2O)CC1 (centres undefined)	-7.0%	/	/	/	5.2%	/
CC(C)(C)c1ccc(C(=O)NCCc2csc3nc(-c4ccccc4F)nn23)cc1	0.8%	/	/	/	0.8%	/
CCc1nc2ccc(C(=O)NCCCn3ccnc3)cn2c1N(C)C(=O)COc1ccccc1	3.1%	/	/	/	/	/
Cc1nc(NC(=O)COC(=O)C(NC(=O)c2ccco2)C(C)C)c(Cl)cc1Cl (centres undefined)	-5.5%	6.8%	9.7%	5.3	31.6µM*	-2.9
CCOC(=O)CSc1nc(=O)n2cc(C)ccc2n1	-7.5%	4.5%	-2.8%	33.1	13.6%	17.3*
CCN(C(=O)CSc1nc2cc(S(=O)(=O)N(CC)CC)ccc2n1CC)C1CCS(=O)(=O)C1 (centres undefined)	-3.0%	/	/	/	-4.8%	/
O=C(Nc1ccccc1F)c1ccc(Br)o1	-11.0%	-0.1%[89.2 µM]	-17.1%	+!	-2.1%	55.3*
COC(=O)c1c(/N=C/N(C)C)sc2c1CCN(c1ncc(C(F)(F)F)cc1Cl)C2	-18.2%	-23.1%	11.0%	4.8	-29.9%	27.8*
CCC(=O)Oc1ccc(C(=O)Nc2ccc([N+](=O)[O-])cc2)cc1	-10.4%	3.1%	-2.0%	102.4*	-0.8%	39.7*
CCOc1ccc2nc(NC(=O)c3nc(SC(C)C)ncc3Cl)sc2c1	3.3%	/	/	/	1.5%	/
N#CC(C#N)=C(N)/C(C#N)=C/c1ccc(O)cc1	/	0.4%	/	/	/	/
COc1ccc(NC(=O)Cc2coc3cc(C)ccc23)cn1	-2.4%	-22.2%	-2.0%	68.6*	-3.4%	21.5
